# Source: the supplement of paper PMC8728848
# The sample as a whole holds a higher share of the strongest signals than the screen did.
# Experiments:
# Experiment in all cases: glycan array binding signal (z-score within array); higher = stronger binding
# Settings in all cases: glycan notation: IUPAC condensed, linker removed
# [1] = target: Fuc(a1-2)Gal(b1-3)GlcNAc
# In short: (§1)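 From the Consortium for Functional Glycomics database, 3228 arrays were curated, keeping only those whose protein sequence was available. Binding is given as a within-array Z-score averaged across arrays sharing a protein sequence and across linkers. Negative Z-scores can be read as non-binding.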
# [2] = target: Fuc(a1-2)Gal(b1-3)GlcNAc(b1-2)Man(a1-3)[Fuc(a1-2)Gal(b1-3)GlcNAc(b1-2)Man(a1-6)]Man(b1-4)GlcNAc(b1-4)[Fuc(a1-6)]GlcNAc
# In short: as §1
# [3] = target: Fuc(a1-2)Gal(b1-3)GlcNAc(b1-3)GalNAc
# In short: as §1
# [4] = target: Fuc(a1-2)Gal(b1-3)GlcNAc(b1-3)[Neu5Ac(a2-6)Gal(b1-4)GlcNAc(b1-6)]Gal(b1-4)Glc
# In short: as §1
# [5] = target: Fuc(a1-2)Gal(b1-4)GlcNAc(b1-6)GalNAc
# In short: as §1
# [6] = target: Fuc(a1-2)[Gal(a1-3)]Gal(b1-4)GlcNAc(b1-2)Man
# In short: as §1
# [7] = target: Fuc(a1-2)[Gal(a1-3)]Gal(b1-4)GlcNAc(b1-2)Man(a1-3)[Fuc(a1-2)[Gal(a1-3)]Gal(b1-4)GlcNAc(b1-2)Man(a1-6)]Man(b1-4)GlcNAc(b1-4)GlcNAc
# In short: as §1
# [8] = target: Fuc(a1-2)[Gal(a1-3)]Gal(b1-4)GlcNAc(b1-3)GalNAc
# In short: as §1
# [9] = target: Fuc(a1-2)[Gal(a1-3)]Gal(b1-4)GlcNAc(b1-3)[Fuc(a1-2)[Gal(a1-3)]Gal(b1-4)GlcNAc(b1-6)]GalNAc
# In short: as §1
# [10] = target: Fuc(a1-2)[GalNAc(a1-3)]Gal(b1-4)GlcNAc(b1-2)Man
# In short: as §1
# [11] = target: Fuc(a1-3)[Gal(b1-4)]GlcNAc(b1-3)GalNAc
# In short: as §1
# [12] = target: Fuc(a1-4)GlcNAc
# In short: as §1
# [13] = target: Gal(a1-3)Gal(b1-4)GlcNAc(b1-2)Man(a1-3)[Gal(a1-3)Gal(b1-4)GlcNAc(b1-2)Man(a1-6)]Man(b1-4)GlcNAc(b1-4)GlcNAc
# In short: as §1
# [14] = target: Gal(a1-3)[Gal(a1-4)]Gal(b1-4)GlcNAc
# In short: as §1
# [15] = target: Gal(a1-4)Gal(b1-4)GlcNAc(b1-2)Man(a1-3)[Gal(a1-4)Gal(b1-4)GlcNAc(b1-2)Man(a1-6)]Man(b1-4)GlcNAc(b1-4)GlcNAc
# In short: as §1
# [16] = target: Gal(b1-3)Gal
# In short: as §1
# [17] = target: Gal(b1-3)GalNAc(a1-3)[Fuc(a1-2)]Gal(b1-4)Glc
# In short: as §1
# [18] = target: Gal(b1-3)GlcNAc(b1-6)GalNAc
# In short: as §1
# [19] = target: Gal(b1-3)GlcNAc6S
# In short: as §1
# [20] = target: Gal(b1-3)[Fuc(a1-4)]GlcNAc
# In short: as §1
# [21] = target: Gal(b1-4)Gal
# In short: as §1
# [22] = target: Gal(b1-4)GlcNAc(b1-2)Man(a1-3)[GlcNAc(b1-2)Man(a1-6)]Man(b1-4)GlcNAc(b1-4)GlcNAc
# In short: as §1
# [23] = target: Gal(b1-4)GlcNAc(b1-2)Man(a1-6)[Man(a1-3)]Man(b1-4)GlcNAc(b1-4)GlcNAc
# In short: as §1
# [24] = target: Gal(b1-4)GlcNAc(b1-2)[Gal(b1-4)GlcNAc(b1-4)]Man(a1-3)[Gal(b1-4)GlcNAc(b1-2)[Gal(b1-4)GlcNAc(b1-6)]Man(a1-6)]Man(b1-4)GlcNAc(b1-4)GlcNAc
# In short: as §1
# [25] = target: Gal(b1-4)GlcNAc(b1-2)[Gal(b1-4)GlcNAc(b1-6)]Man(a1-6)[Gal(b1-4)GlcNAc(b1-2)Man(a1-3)]Man(b1-4)GlcNAc(b1-4)[Fuc(a1-6)]GlcNAc
# In short: as §1
# [26] = target: Gal(b1-4)GlcNAc(b1-3)Gal(b1-4)GlcNAc(b1-2)Man(a1-3)[Gal(b1-4)GlcNAc(b1-3)Gal(b1-4)GlcNAc(b1-2)Man(a1-6)]Man(b1-4)GlcNAc(b1-4)GlcNAc
# In short: as §1
# [27] = target: Gal(b1-4)GlcNAc(b1-3)Gal(b1-4)GlcNAc(b1-2)[Gal(b1-4)GlcNAc(b1-3)Gal(b1-4)GlcNAc(b1-6)]Man(a1-6)[Gal(b1-4)GlcNAc(b1-3)Gal(b1-4)GlcNAc(b1-2)Man(a1-3)]Man(b1-4)GlcNAc(b1-4)GlcNAc
# In short: as §1
# [28] = target: Gal(b1-4)GlcNAc(b1-3)Gal(b1-4)GlcNAc(b1-6)[Gal(b1-3)]GalNAc
# In short: as §1
# [29] = target: Gal(b1-4)GlcNAc6P
# In short: as §1
# [30] = target: GalNAc(b1-4)GlcNAc(b1-2)Man(a1-3)[GalNAc(b1-4)GlcNAc(b1-2)Man(a1-6)]Man(b1-4)GlcNAc(b1-4)GlcNAc
# In short: as §1
# [31] = target: GalNAc(b1-4)GlcNAc(b1-3)GalNAc(b1-4)GlcNAc
# In short: as §1
# [32] = target: Glc(a1-6)Glc(a1-6)Glc
# In short: as §1
# [33] = target: GlcNAc(b1-2)Man(a1-3)[GlcNAc(b1-2)Man(a1-6)]Man(b1-4)GlcNAc(b1-4)[Fuc(a1-6)]GlcNAc
# In short: as §1
# [34] = target: GlcNAc(b1-2)[GlcNAc(b1-6)]Man(a1-6)[GlcNAc(b1-4)][GlcNAc(b1-2)Man(a1-3)]Man(b1-4)GlcNAc(b1-4)GlcNAc
# In short: as §1
# [35] = target: GlcNAc(b1-3)Gal(b1-4)GlcNAc(b1-3)Gal(b1-4)GlcNAc(b1-2)Man(a1-3)[GlcNAc(b1-3)Gal(b1-4)GlcNAc(b1-3)Gal(b1-4)GlcNAc(b1-2)Man(a1-6)]Man(b1-4)GlcNAc(b1-4)GlcNAc
# In short: as §1
# [36] = target: GlcNAc(b1-3)Gal(b1-4)GlcNAc(b1-3)[GlcNAc(b1-3)Gal(b1-4)GlcNAc(b1-3)]GalNAc
# In short: as §1
# [37] = target: GlcNAc(b1-4)GlcNAc(b1-4)GlcNAc(b1-4)GlcNAc(b1-4)GlcNAc
# In short: as §1
# [38] = target: Man(a1-3)[Man(a1-6)]Man(a1-6)[Man(a1-2)Man(a1-3)]Man(b1-4)GlcNAc(b1-4)GlcNAc
# In short: as §1
# [39] = target: Man(b1-4)GlcNAc
# In short: as §1
# [40] = target: Neu5Ac(a2-3)Gal(b1-3)[Neu5Ac(a2-6)]GlcNAc(b1-3)[Fuc(a1-3)[Gal(b1-4)]GlcNAc(b1-6)]Gal(b1-4)Glc
# In short: as §1
# [41] = target: Neu5Ac(a2-3)Gal(b1-4)GlcNAc(b1-3)Gal(b1-4)GlcNAc(b1-2)Man(a1-3)[Neu5Ac(a2-3)Gal(b1-4)GlcNAc(b1-3)Gal(b1-4)GlcNAc(b1-2)Man(a1-6)]Man(b1-4)GlcNAc(b1-4)GlcNAc
# In short: as §1
# [42] = target: Neu5Ac(a2-3)Gal(b1-4)GlcNAc(b1-3)Gal(b1-4)GlcNAc(b1-3)GalNAc
# In short: as §1
# [43] = target: Neu5Ac(a2-3)Gal(b1-4)GlcNAc6S
# In short: as §1
# [44] = target: Neu5Ac(a2-3)Gal(b1-4)[Fuc(a1-3)]GlcNAc(b1-3)GalNAc
# In short: as §1
# [45] = target: Neu5Ac(a2-3)Gal6S(b1-4)[Fuc(a1-3)]GlcNAc
# In short: as §1
# [46] = target: Neu5Ac(a2-3)[GalNAc(b1-4)]Gal(b1-4)GlcNAc(b1-3)GalNAc
# In short: as §1
# [47] = target: Neu5Ac(a2-6)Gal(b1-4)GlcNAc
# In short: as §1
# [48] = target: Neu5Ac(a2-6)Gal(b1-4)GlcNAc(b1-3)Gal(b1-4)GlcNAc(b1-3)Gal(b1-4)GlcNAc(b1-2)Man(a1-3)[Neu5Ac(a2-6)Gal(b1-4)GlcNAc(b1-3)Gal(b1-4)GlcNAc(b1-3)Gal(b1-4)GlcNAc(b1-2)Man(a1-6)]GalNAc
# In short: as §1
# [49] = target: Neu5Ac(a2-6)GalNAc(b1-4)GlcNAc6S
# In short: as §1
# [50] = target: Neu5Ac(a2-8)Neu5Ac(a2-3)[GalNAc(b1-4)]Gal(b1-4)Glc
# In short: as §1
# [51] = target: Neu5Ac(a2-8)Neu5Ac(a2-8)Neu5Ac(a2-3)[Gal(b1-3)GalNAc(b1-4)]Gal(b1-4)Glc
# In short: as §1
# [52] = target: Neu5Ac(a2-8)Neu5Ac(a2-8)Neu5Ac(a2-3)[GalNAc(b1-4)]Gal(b1-4)Glc
# In short: as §1
# [53] = target: Neu5Ac(a2-8)Neu5Gc(a2-3)Gal(b1-4)GlcNAc
# In short: as §1
# [54] = target: Neu5Gc(a2-3)Gal(b1-4)GlcNAc(b1-3)Gal(b1-4)GlcNAc(b1-2)Man(a1-3)[Neu5Gc(a2-3)Gal(b1-4)GlcNAc(b1-3)Gal(b1-4)GlcNAc(b1-2)Man(a1-6)]Man(b1-4)GlcNAc(b1-4)GlcNAc
# In short: as §1
# [55] = target: Neu5Gc(a2-3)Gal(b1-4)[Fuc(a1-3)]GlcNAc
# In short: as §1
# [56] = target: Neu5Gc(a2-8)Neu5Gc(a2-6)Gal(b1-4)GlcNAc
# In short: as §1
binder,measurement,setting,value
PX15642A-pgi-501-20-501 (Parabacteroides gingivalis) (protein) CELDRDPEGKDFQQPYTSFVQTKQNRDGLYALLRNTENPRMHFYQELQSDMYCTTITDGNSLAPFVNWDLGILNDHGRADEDEVSGIAGYYFVYNRLNQQANAFVNNTEAALQNQVYKNSTEIANAKSFLAEGKVLQALAIWRLMDRFSFHESVTEVNSGAKDLGVILLKEYNPGYIGPRATKAQCYDYILSRLSEAIEVLPENRESVLYVSRDYAYALRARIYLALGEYGKAAADAKMVVDKYPLIGAADASEFENIYRSDANNPEIIFRGFASATLGSFTATTLNGAAPAGKDIKYNPSAVPFQWVVDLYENEDFRKSVYIAKVVKKDKGYLVNKFLEDKAYRDVQDKPNLKVGARYFSVAEVYLILVESALQTGDTPTAEKYLKALSKARGAEVSVVNMEALQAERTRELIGEGSRLRDMVRWSIPNNHDAFETQPGLEGFANTTPLKAQAPVGFYAYTWEFPQRDRQTNPQLIKNWPI,glycan array binding signal (z-score),[1],-0.306
same,glycan array binding signal (z-score),[2],0.224
same,glycan array binding signal (z-score),[3],-0.094
same,glycan array binding signal (z-score),[4],-0.121
same,glycan array binding signal (z-score),[5],2.85
same,glycan array binding signal (z-score),[6],-0.144
same,glycan array binding signal (z-score),[7],0.849
same,glycan array binding signal (z-score),[8],1.21
same,glycan array binding signal (z-score),[9],0.225
same,glycan array binding signal (z-score),[10],-0.848
same,glycan array binding signal (z-score),[11],-0.744
same,glycan array binding signal (z-score),[12],2.72
same,glycan array binding signal (z-score),[13],-0.319
same,glycan array binding signal (z-score),[14],6.32
same,glycan array binding signal (z-score),[15],0.38
same,glycan array binding signal (z-score),[16],0.322
same,glycan array binding signal (z-score),[17],1.53
same,glycan array binding signal (z-score),[18],-0.003
same,glycan array binding signal (z-score),[19],0.706
same,glycan array binding signal (z-score),[20],-0.298
same,glycan array binding signal (z-score),[21],0.332
same,glycan array binding signal (z-score),[22],0.359
same,glycan array binding signal (z-score),[23],-0.027
same,glycan array binding signal (z-score),[24],0.733
same,glycan array binding signal (z-score),[25],0.317
same,glycan array binding signal (z-score),[26],2.09
same,glycan array binding signal (z-score),[27],2.23
same,glycan array binding signal (z-score),[28],2.71
same,glycan array binding signal (z-score),[29],-0.285
same,glycan array binding signal (z-score),[30],1.15
same,glycan array binding signal (z-score),[31],5.6
same,glycan array binding signal (z-score),[32],1.35
same,glycan array binding signal (z-score),[33],0.116
same,glycan array binding signal (z-score),[34],-0.076
same,glycan array binding signal (z-score),[35],2.32
same,glycan array binding signal (z-score),[36],0.014
same,glycan array binding signal (z-score),[37],0
same,glycan array binding signal (z-score),[38],0.018
same,glycan array binding signal (z-score),[39],0.033
same,glycan array binding signal (z-score),[40],-0.808
same,glycan array binding signal (z-score),[41],0.992
same,glycan array binding signal (z-score),[42],-0.213
same,glycan array binding signal (z-score),[43],-0.486
same,glycan array binding signal (z-score),[44],3.38
same,glycan array binding signal (z-score),[45],-1.24
same,glycan array binding signal (z-score),[46],-1.14
same,glycan array binding signal (z-score),[47],-0.264
same,glycan array binding signal (z-score),[48],2.23
same,glycan array binding signal (z-score),[49],0.286
same,glycan array binding signal (z-score),[50],-0.038
same,glycan array binding signal (z-score),[51],1.75
same,glycan array binding signal (z-score),[52],0.122
same,glycan array binding signal (z-score),[53],15.5
same,glycan array binding signal (z-score),[54],0.077
same,glycan array binding signal (z-score),[55],-0.476
same,glycan array binding signal (z-score),[56],-0.753
